From PubChem BioAssay (Tox21)
Several values for one entry are separate records, joined by “and”; a condition that tells them apart may be missing. Equal values may be shown once. Results filed as inconclusive are left out. A call without a number means that no potency is given here. The source holds several records for some structures; these can differ, active in one and inactive in another. Activity calls are given as the source filed them. Unless noted, the call rests on the fitted dose curve; in most records, active means well fitted curve in the direction sought with a large enough effect in the repeat runs; inconclusive means weak or mixed curves; inactive means no such curve, though single readings can be large; an effect the other way counts as inactive or inconclusive.

Legend:
[1] = qHTS assay to identify small molecule antagonists of the glucocorticoid receptor (GR) signaling pathway - cell viability counter screen (AID 720693); further: nearly all actives have a fitted effect of over 55% in size; further: potency means the concentration at half of the fitted maximal effect
[2] = qHTS assay for identifying genotoxic compounds that show differential cytotoxicity against isogenic chicken DT40 cell lines with known DNA damage response pathways - wild type cell line (AID 743012); further: nearly all actives have a fitted effect of over 60% in size; further: potency means the concentration at half of the fitted maximal effect
In short: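 Parental DNA repair-proficient DT40 cells, 300 per well, were pre-incubated ~0.5 h at 37 C/5% CO2, pin-dosed with compounds in DMSO, then incubated 40 h. Viability was read as CellTiter-Glo luminescence after 30 min at room temperature.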

[3] = qHTS assay for identifying genotoxic compounds that show differential cytotoxicity against isogenic chicken DT40 cell lines with known DNA damage response pathways - Rev3 mutant cell line (AID 743014); further: nearly all actives have a fitted effect of over 55% in size; further: potency means the concentration at half of the fitted maximal effect
[4] = qHTS assay for identifying genotoxic compounds that show differential cytotoxicity against isogenic chicken DT40 cell lines with known DNA damage response pathways - Rad54/Ku70 mutant cell line (AID 743015); further: nearly all actives have a fitted effect of over 60% in size; further: potency means the concentration at half of the fitted maximal effect
[5] = qHTS assay to identify small molecule antagonists of the androgen receptor (AR) signaling pathway - cell viability counter screen (AID 743033; further: nearly all actives have a fitted effect of over 45% in size; further: potency means the concentration at half of the fitted maximal effect)
[6] = qHTS assay to identify small molecule antagonists of the androgen receptor (AR) signaling pathway using the MDA cell line - cell viability counter screen (AID 743041; further: nearly all actives have a fitted effect of over 45% in size; further: potency means the concentration at half of the fitted maximal effect)
In short: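 R1881-driven MDA-kb2 AR-luc cells, 3,000/well, were dosed with library compounds for 16 h; cell health came from CellTiter-Fluor fluorescence in the reporter wells.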

[7] = target: Androgen receptor (Homo sapiens) (UniProt P10275); assay: qHTS assay to identify small molecule antagonists of the androgen receptor (AR) signaling pathway (AID 743035; active means well fitted inhibition curve with a large enough effect in the signal ratio in the repeat runs, not every such curve was filed as active; the % refers to the signal ratio)
In short: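 HEK293 cells stably carrying a UAS-driven beta-lactamase reporter (AR-UAS-bla GripTite) were plated for 4 h at 37C, then given compound and the agonist R1881 and incubated 16 h. Reporter activity was read by LiveBLAzer B/G FRET fluorescence after 2 h at room temperature.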

[8] = target: Androgen receptor (Homo sapiens) (UniProt P10275); assay: qHTS assay to identify small molecule agonists of the androgen receptor (AR) signaling pathway (AID 743036; active means well fitted activation curve with a large enough effect in the signal ratio in the repeat runs, with a control signal flat, not every such curve was filed as active; the % refers to the signal ratio)
In short: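 Screening used 2,000 AR-bla HEK293 cells per well, treated 16 h at 37C with test compounds in DMSO alongside positive and DMSO-only controls; beta-lactamase activity was then read by LiveBLAzer B/G FRET fluorescence after 2 h at room temperature.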

[9] = target: Androgen receptor (Homo sapiens) (UniProt P10275); assay: qHTS assay to identify small molecule agonists of the androgen receptor (AR) signaling pathway using the MDA cell line (AID 743040; further: nearly all actives have a fitted effect of over 20% in size)
In short: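 After a 5 h incubation at 37C and 0% CO2, MDA-kb2 reporter cells were dosed with compounds in DMSO and kept 16 h under the same conditions. Luciferase activity was then read as luminescence with ONE-Glo.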

[10] = target: Androgen receptor (Homo sapiens) (UniProt P10275); assay: qHTS assay to identify small molecule antagonists of the androgen receptor (AR) signaling pathway using the MDA cell line (AID 743042; further: nearly all actives have a fitted effect of over 55% in size)
In short: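 Antagonist mode: compounds plus R1881 agonist added to MDA-kb2 AR-luc cells, incubated 16 h at 37C. Luciferase reporter luminescence quantified, with multiplexed CellTiter-Fluor readout for cell viability.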

Sequence of Androgen receptor (Homo sapiens) (P10275 whole entry, looked up): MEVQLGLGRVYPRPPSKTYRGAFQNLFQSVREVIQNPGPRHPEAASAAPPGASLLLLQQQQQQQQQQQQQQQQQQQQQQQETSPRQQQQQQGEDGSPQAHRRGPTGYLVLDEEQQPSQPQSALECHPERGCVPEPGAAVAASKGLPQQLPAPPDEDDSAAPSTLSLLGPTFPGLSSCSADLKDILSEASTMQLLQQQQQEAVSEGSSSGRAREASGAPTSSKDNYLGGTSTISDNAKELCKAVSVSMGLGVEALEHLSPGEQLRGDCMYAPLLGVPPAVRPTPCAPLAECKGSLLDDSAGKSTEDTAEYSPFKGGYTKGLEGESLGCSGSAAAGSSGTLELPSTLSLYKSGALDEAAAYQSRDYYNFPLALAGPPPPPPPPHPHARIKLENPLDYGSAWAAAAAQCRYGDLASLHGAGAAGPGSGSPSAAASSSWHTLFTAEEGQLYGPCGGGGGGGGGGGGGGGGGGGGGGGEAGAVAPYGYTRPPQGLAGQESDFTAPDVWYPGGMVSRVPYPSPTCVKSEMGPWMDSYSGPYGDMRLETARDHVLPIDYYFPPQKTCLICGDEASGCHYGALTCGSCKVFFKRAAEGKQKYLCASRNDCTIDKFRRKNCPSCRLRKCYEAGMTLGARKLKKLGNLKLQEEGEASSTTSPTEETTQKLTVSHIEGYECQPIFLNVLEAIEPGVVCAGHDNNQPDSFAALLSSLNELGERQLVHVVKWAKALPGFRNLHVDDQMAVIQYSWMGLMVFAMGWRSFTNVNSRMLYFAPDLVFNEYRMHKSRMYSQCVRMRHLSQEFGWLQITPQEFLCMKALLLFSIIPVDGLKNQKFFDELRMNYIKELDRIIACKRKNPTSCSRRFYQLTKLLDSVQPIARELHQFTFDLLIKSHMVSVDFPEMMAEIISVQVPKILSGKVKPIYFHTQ

Structure (SMILES)	Potency [1]	Potency [2]	Potency [3]	Potency [4]	Potency [5]	Potency [6]	Potency [7]	outcome [8]	Potency [9]	outcome [10]
CC1CCC(=O)O1 (stereo not given)	inactive	inactive	inactive	inactive	inactive	inactive				
CCOC(=O)/C=C(C)/C=C/C[C@@H](C)CCCC(C)C	inactive	30.6 µM (active)	54.5 µM (active)	inactive and 43.3 µM (active)	inactive	inactive				
ClCCOCOCCCl	inactive	inactive	inactive	inactive	inactive	inactive				
CCOC(=O)CP(=O)(OCC)OCC	inactive	inactive	inactive	inactive	inactive	inactive				
Oc1c(Cl)cccc1Cl	inactive	inactive	inactive	inactive	inactive	inactive				
C(CCOCC1CO1)COCC1CO1 (stereo not given)	inactive	12 µM (active)	1.07 µM (active)	15.1 µM (active)	inactive	inactive				
CNNC	inactive	inactive	inactive	inactive	inactive	inactive				
COc1cccc2c1cc([N+](=O)[O-])c1c(C(=O)O)cc3c(c12)OCO3	12.3 µM (active)	0.77 µM (active)	0.137 µM (active)	0.193 µM (active)	12.3 µM (active)	34.4 µM (active)				
CCCCOC(=O)[C@@H](C)Oc1ccc(Oc2ccc(C#N)cc2F)cc1	inactive	34.2 µM (active)	30.5 µM (active)	43 µM (active)	inactive	inactive				
ClC(Cl)(Cl)C(Cl)(Cl)Cl	inactive	inactive	inactive	inactive	inactive	inactive				
N#Cc1ccncc1	inactive	inactive	inactive	inactive	inactive	inactive				
BrCCCCCCBr	inactive	inactive	inactive	inactive	inactive	inactive				
CCCCCCBr	inactive	inactive	inactive	inactive	inactive	inactive				
CCOP(=O)(N=C1SCCS1)OCC	inactive	inactive	inactive	inactive	inactive	inactive				
OCCSCSCCO	inactive	inactive	inactive	inactive	inactive	inactive				
CCN(CC)c1nc(C)cc(OP(=S)(OC)OC)n1	inactive	48.6 µM (active)	48.6 µM (active)	48.6 µM (active)	inactive	inactive				
CCC1(c2ccccc2)C(=O)N=C(O)NC1=O (stereo not given)	inactive	inactive	inactive			inactive				
[O]=[Cd]	inactive	inactive	inactive	inactive	inactive	inactive				
ClCC(Cl)(Cl)Cl	inactive	inactive	inactive	inactive		inactive				
CNC(=O)Oc1cccc(C(C)C)c1	inactive	inactive	inactive	inactive	inactive	inactive				
Cc1ncc(CNC(=O)N(CCCl)N=O)c(N)n1	inactive	inactive		inactive						
O=C(O)c1cccc(Cl)c1	inactive	inactive	inactive	inactive	inactive	inactive				

Structure (SMILES)	Potency [1]	Potency [2]	Potency [3]	Potency [4]	Potency [5]	Potency [6]	Potency [7]	outcome [8]	Potency [9]	outcome [10]
CCCCc1c(C)nc(NCC)[nH]c1=O	inactive	inactive	inactive	inactive		inactive				
O=[N+]([O-])c1cc(Cl)c(Cl)c(Cl)c1	inactive	inactive	inactive	inactive		inactive				
CCC#N	inactive	inactive	inactive	inactive		inactive				
CNC(=O)Oc1c(C(C)(C)C)cc(C)cc1C(C)(C)C	inactive	inactive	inactive		inactive	inactive	inactive	inactive	inactive	inactive
CCCCOC(=O)c1ccccc1N	inactive	inactive	inactive		inactive	inactive				
COc1ccc(C(=O)N2CCCC2=O)cc1	inactive	inactive	inactive	inactive		inactive				
Cc1coc2c1CCC(C)C2 (stereo not given)	inactive	inactive	inactive	inactive		inactive				
Fc1ccc(C2(Cn3cncn3)OC2c2ccccc2Cl)cc1 (stereo not given)	inactive	15.4 µM (active)	34.4 µM (active)	27.3 µM (active)		inactive				
CCOC(=O)NC(=S)Nc1ccccc1NC(=S)NC(=O)OCC	inactive	61.1 µM (active)	30.6 µM (active)	48.6 µM (active)	inactive	inactive				
O=[N+]([O-])c1ccc2c3c(cccc13)CC2	inactive	inactive	19.3 µM (active)		inactive	inactive				
C[C@@H]1CN(C2CCC(C#N)(c3ccc(F)cc3)CC2)CC[C@]1(C(=O)O)c1ccccc1 (stereo not given in full)	inactive	inactive	inactive	inactive	inactive	inactive				
CCNc1nc(NC(C)C)nc(OC)n1	inactive	inactive	inactive	inactive	inactive	inactive				
CCOP(=S)(OCC)Oc1ncn(-c2ccccc2)n1	inactive	61.1 µM (active)	34.4 µM (active)	48.6 µM (active)		inactive		inactive	inactive	inactive
CCS(=O)(=O)C(C)(C)S(=O)(=O)CC	inactive	inactive	inactive	inactive		inactive				
C=C(C)CN(CC)c1c([N+](=O)[O-])cc(C(F)(F)F)cc1[N+](=O)[O-]	inactive	inactive	inactive	inactive		inactive				
CCSC(=O)N(CC)C1CCCCC1	inactive	inactive	inactive	inactive	inactive	inactive				
CC(CC(C#N)(c1ccccc1)c1ccccc1)N(C)C (stereo not given)	inactive	30.5 µM (active)	54.2 µM (active)	48.3 µM (active)		inactive				
OC(c1ccccc1)(c1ccccc1)C1CCNCC1	inactive	11.4 µM (active)	inactive		inactive					
O=S(=O)(O)C(F)(F)C(F)(F)C(F)(F)C(F)(F)C(F)(F)C(F)(F)F	inactive	inactive	inactive	inactive	inactive	inactive				
CNC(=O)O/N=C(\C)SC	inactive	inactive	inactive	inactive	inactive	inactive				
O=C1CN=C(c2ccccc2)c2cc([N+](=O)[O-])ccc2N1	inactive	inactive	inactive	inactive	inactive	inactive				
[As]#[In]	inactive	inactive	inactive	inactive		inactive				

Structure (SMILES)	Potency [1]	Potency [2]	Potency [3]	Potency [4]	Potency [5]	Potency [6]	Potency [7]	outcome [8]	Potency [9]	outcome [10]
O=C(Nc1ccccc1)N(Cc1ccc(Cl)cc1)C1CCCC1	inactive	3.86 µM (active)	0.611 µM (active)	1.54 µM (active)		inactive				
COc1cc2c(cc1OC)[C@@]13CCN4CC5=CCO[C@H]6CC(=O)N2[C@H]1[C@H]6[C@H]5C[C@H]43	inactive	24.3 µM (active)	24.3 µM (active)	26.6 µM (active) and 13.7 µM (active)	inactive	inactive				
CN/C(=N\[N+](=O)[O-])NCC1CCOC1 (stereo not given)	inactive	inactive	inactive	inactive		inactive				
CC(=O)Nc1cc([As](=O)(O)O)ccc1O	inactive	inactive		inactive						
OCCBr	inactive	inactive	19.4 µM (active)		inactive	inactive				
O=P(O)(Oc1ccccc1)Oc1ccccc1	inactive	inactive	inactive	inactive	inactive	inactive				
COCC(=O)N(c1c(C)cccc1C)N1CCOC1=O	inactive	inactive	inactive	inactive	inactive	inactive				
CCCCC(=O)Cl	inactive	inactive		inactive	inactive					
O=c1oc2ccccc2c(O)c1C1CCCc2ccccc21 (stereo not given)	inactive		inactive	inactive						
COC(=O)c1ccccc1S(=O)(=O)NC(=O)N(C)c1nc(C)nc(OC)n1	inactive		inactive	inactive	inactive					
CCOP(=S)(OCC)SCSc1ccc(Cl)cc1	inactive	inactive		inactive	inactive	inactive				
CC(C)CC(N(C)C)C1(c2ccc(Cl)cc2)CCC1 (stereo not given)	inactive		inactive							
CCOP(=O)(OCC)OP(=O)(OCC)OCC	inactive	inactive		inactive	inactive	inactive	inactive	inactive	inactive	inactive
CC(C)(C)NCC(O)c1cc(Cl)c(N)c(Cl)c1 (stereo not given)	inactive	inactive		inactive		inactive	inactive	inactive	inactive	inactive
Cc1ccccc1CO[C@@H]1C[C@@]2(C(C)C)CC[C@]1(C)O2	inactive		48.6 µM (active)	54.5 µM (active)	inactive	inactive	inactive	inactive	inactive	
CS(=O)(=O)c1cc(C(F)(F)F)ccc1C(=O)c1cnoc1C1CC1	inactive	inactive		inactive		inactive				
O=C(CCCN1CCC(n2c(=O)[nH]c3ccccc32)CC1)c1ccc(F)cc1	inactive	12.7 µM (active)		10.1 µM (active)			inactive	inactive	inactive	inactive
CC1=NNC(=O)N(/N=C/c2cccnc2)C1	inactive	inactive		inactive	inactive	inactive				
O=[N+]([O-])c1cccc(O)c1	inactive	inactive		inactive	inactive	inactive				
Cc1cc(C)nc(Nc2ccccc2)n1	inactive	inactive			inactive					
CCOP(=S)(Oc1cnc(C(C)(C)C)nc1)OC(C)C (stereo not given)	inactive		27.3 µM (active)	48.6 µM (active)	inactive					
CNCC(=O)c1ccc(O)c(O)c1	inactive		inactive	inactive	inactive					
